Reference: PubChem BioAssay (NCATS)
Where “and” joins values, the source holds several entries; their conditions need not be identical. Equal entries are not always repeated. Records with an inconclusive call do not appear. Calls of active or inactive are those of the source. Calls come from the whole dose curve; as a rule, active = well fitted curve in the direction sought with a large enough effect; inconclusive = small, poorly fitted or top-dose-only effect, or another doubt; inactive = no such curve, though single readings can be large; an effect the other way counts as inactive or inconclusive.

Experiments:
TAB165 = experiment: qHTS profiling for inhibitors of Plasmodium falciparum proliferation (AID 504749);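 note: 0% = DMSO vehicle and full inhibition = artemisinin control; nearly all actives have a fitted effect of over 60% in size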; conditions: P. falciparum in erythrocytes, SYBR Green DNA, 72 h; series mostly up to 28.7 µM
Procedure, shortened: (§1)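 Parasite proliferation within erythrocytes, 72 h exposure. Endpoint: SYBR Green I fluorescence after overnight lysis at room temperature. Controls: 0.29 uM artemisinin, DMSO.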

W2 = experiment: as above; conditions: P. falciparum in erythrocytes, SYBR Green DNA, 72 h; series mostly up to 28.7 µM
Procedure, shortened: as §1

CRL-7250 [1] = experiment: Cytotoxic Profiling of Annotated Libraries Using Quantitative High-Throughput Screening (AID 1296008); conditions: Five cell lines viability, CellTiter-Glo ATP luminescence, 48-72 h; max response: active compounds read low; note: nearly all actives have a fitted effect of over 60% in size; for max response: % is set by controls: 0 for no effect and ±100 for the full control effect
Procedure, shortened: (§2)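 Compounds were pin-transferred onto cells and incubated 48 or 72 hr at 37 degree Celsius, 95% humidity. CellTiter-Glo was added, plates sat 10 min at room temperature, then ATP-coupled luminescence was imaged as the viability read-out.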

HaCat [2] = experiment: as above; conditions: Five cell lines viability, CellTiter-Glo ATP luminescence, 48-72 h; max response: active compounds read low
Procedure, shortened: as §2

KB-3-1 = experiment: as above; conditions: Five cell lines viability, CellTiter-Glo ATP luminescence, 48-72 h; max response: active compounds read low
Procedure, shortened: as §2

NIH3T3 [3] = experiment: as above; conditions: Five cell lines viability, CellTiter-Glo ATP luminescence, 48-72 h; max response: active compounds read low
Procedure, shortened: as §2

CRL-7250 [4] = experiment: qHTS assay to identify novel small-molecules to repurpose for Merkel cell carcinoma treatment (AID 1296009); conditions: MCC and control cell lines, CellTiter-Glo viability, 72 h; series mostly up to 44.8 µM; note: nearly all actives have a fitted effect of over 60% in size
Procedure, shortened: (§3)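 qHTS format: cells treated with library compounds in DMSO across 8 (NPC) or 11 (MIPE) concentrations. Readout after 72 hr at 37 degree celsius was CellTiter-Glo luminescence.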

HEK293T = experiment: as above; conditions: MCC and control cell lines, CellTiter-Glo viability, 72 h; at 44.8 µM (top of the series)
Procedure, shortened: as §3

MCC-13 = experiment: as above; conditions: MCC and control cell lines, CellTiter-Glo viability, 72 h; series mostly up to 46 µM
Procedure, shortened: as §3

MCC-26 = experiment: as above; conditions: MCC and control cell lines, CellTiter-Glo viability, 72 h; series mostly up to 46 µM
Procedure, shortened: as §3

MKL-1 = experiment: as above; conditions: MCC and control cell lines, CellTiter-Glo viability, 72 h; series mostly up to 46 µM
Procedure, shortened: as §3

MKL-2 = experiment: as above; conditions: MCC and control cell lines, CellTiter-Glo viability, 72 h; series mostly up to 46 µM
Procedure, shortened: as §3

NIH3T3 [5] = experiment: as above; conditions: MCC and control cell lines, CellTiter-Glo viability, 72 h; at 44.8 µM (top of the series) unless noted
Procedure, shortened: as §3

UISO = experiment: as above; conditions: MCC and control cell lines, CellTiter-Glo viability, 72 h; series mostly up to 46 µM
Procedure, shortened: as §3

WaGa = experiment: as above; conditions: MCC and control cell lines, CellTiter-Glo viability, 72 h; series mostly up to 46 µM
Procedure, shortened: as §3

C33A = experiment: Primary qHTS to identify gynecologic anti-cancer compounds using libraries of approved drugs and bioactive compounds (AID 1345084); conditions: Gynecologic cancer cell panel viability, ATPlite luminescence, 48 h; series mostly up to 57.5 µM; note: % is set by controls: 0 for no effect and ±100 for the full control effect; nearly all actives have a fitted effect of over 55% in size
Procedure, shortened: (§4)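 Cell viability after 48 h drug treatment, ATPlite luminescence readout; five doses.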

CAOV3 = experiment: as above; conditions: Gynecologic cancer cell panel viability, ATPlite luminescence, 48 h; series mostly up to 57.5 µM
Procedure, shortened: as §4

CASKI = experiment: as above; conditions: Gynecologic cancer cell panel viability, ATPlite luminescence, 48 h; series mostly up to 57.5 µM
Procedure, shortened: as §4

HEK293 = experiment: Cytotoxic Profiling of Annotated Libraries Using Quantitative High-Throughput Screening (AID 1296008); conditions: Five cell lines viability, CellTiter-Glo ATP luminescence, 48-72 h; max response: active compounds read low; note: nearly all actives have a fitted effect of over 60% in size; for max response: % is set by controls: 0 for no effect and ±100 for the full control effect
Procedure, shortened: as §2

HACAT [6] = experiment: qHTS assay to identify novel small-molecules to repurpose for Merkel cell carcinoma treatment (AID 1296009); conditions: MCC and control cell lines, CellTiter-Glo viability, 72 h; at 44.8 µM (top of the series) unless noted; note: nearly all actives have a fitted effect of over 60% in size
Procedure, shortened: as §3

CCCC(C)(COC(N)=O)COC(=O)NC(C)C (centres undefined)
inactive: Potency (TAB165) | Potency (W2) | outcome (CRL-7250 [1]) | max response (HaCat [2]) -8.86% and 1.84% | max response (KB-3-1) -16.5% | outcome (KB-3-1) | max response (NIH3T3 [3]) -10.4% | outcome (NIH3T3 [3]) | outcome (CRL-7250 [4]) | outcome (HEK293T) | Potency (MCC-13) | Potency (MCC-26) | Potency (MKL-1) | Potency (MKL-2) | outcome (NIH3T3 [5]) | Potency (UISO) | Potency (WaGa) | Potency (C33A) | Potency (CAOV3) | Potency (CASKI)

COC1(CS(=O)c2ccccc2)CCN(CCc2c[nH]c3ccc(F)cc23)CC1 (centres undefined)
inactive: max response (CRL-7250 [1]) -22.3% | max response (HEK293) -11.2% | max response (HaCat [2]) -21.9% | max response (KB-3-1) -9.1% | max response (NIH3T3 [3]) -8% | Potency (MCC-13) | Potency (MCC-26) | Potency (MKL-1) | Potency (MKL-2) | Potency (UISO) | Potency (WaGa)

Cc1ccc(-c2nc3ccc(C)cn3c2CC(=O)N(C)C)cc1
inactive: Potency (TAB165) | Potency (W2) | max response (CRL-7250 [1]) 3.97% | max response (HEK293) -21.2% | max response (HaCat [2]) -0.388% | max response (KB-3-1) 2.97% | max response (NIH3T3 [3]) -7.47% | Potency (MCC-13) | Potency (MCC-26) | Potency (MKL-1) | Potency (MKL-2) | Potency (UISO) | Potency (WaGa) | Potency (C33A) | Potency (CAOV3) | Potency (CASKI)

NCCc1cc(O)c(O)cc1O
inactive: Potency (TAB165) | Potency (W2) | max response (CRL-7250 [1]) 3.51% | outcome (HaCat [2]) | max response (KB-3-1) 9.04% | outcome (NIH3T3 [3]) | outcome (HACAT [6]) | outcome (HEK293T) | Potency (MCC-13) | Potency (MCC-26) | Potency (MKL-1) | Potency (MKL-2) | outcome (NIH3T3 [5]) | Potency (UISO) | Potency (WaGa) | Potency (C33A) | Potency (CAOV3) | Potency (CASKI)

CNCC(O)c1ccc(O)cc1 (centres undefined)
inactive: max response (CRL-7250 [1]) -6.88% | outcome (HaCat [2]) | max response (KB-3-1) 12.6% | outcome (KB-3-1) | max response (NIH3T3 [3]) -18% | outcome (NIH3T3 [3]) | outcome (HACAT [6]) | Potency (MCC-13) | Potency (MCC-26) | Potency (MKL-1) | Potency (MKL-2) | outcome (NIH3T3 [5]) | Potency (UISO) | Potency (WaGa) | Potency (C33A) | Potency (CAOV3) | Potency (CASKI)

O=C(NC(O)C(Cl)(Cl)Cl)NC(O)C(Cl)(Cl)Cl (centres undefined)
inactive: Potency (TAB165) | Potency (W2) | max response (CRL-7250 [1]) 1.53% | outcome (HaCat [2]) | max response (KB-3-1) 2.53% | outcome (NIH3T3 [3]) | outcome (HACAT [6]) | Potency (MCC-13) | Potency (MCC-26) | Potency (MKL-1) | Potency (MKL-2) | outcome (NIH3T3 [5]) | Potency (UISO) | Potency (WaGa) | Potency (C33A) | Potency (CAOV3) | Potency (CASKI)
